According to PubChem BioAssay AID2029 (NMMLSC, 2009):
Screen size: about 320,000 compounds; about 210 (0.066%) were called active.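 The calls were made as follows: active = GFP response relative to DMSO above a set limit, near the screen mean plus 3 SD (cut at about 150% in these data); inconclusive = Fewer than 70 cells measured for a yeast strain; inactive = the rest.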 The sample as a whole holds a higher share of actives than the screen did.

assay: modulators of CIT2-GFP expression in yeast, primary screen, S. cerevisiae, GFP fusion, multiplex flow cytometry, MLPCN library (AID 2029);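 also: ratio of well median GFP fluorescence to mean of DMSO wells on the plate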; conditions: S. cerevisiae CIT2-GFP strain, 3 h, at 10 µM, hits give high values, 100 means same as DMSO wells

SMILES | GFP response vs DMSO
O=C(CC1OC(=O)c2ccccc21)NC1CCCCC1 (stereo not given) | 109% (inactive)
Cc1ccc(S(=O)(=O)c2nnn3c2nc(N2CCN(c4ccccn4)CC2)c2ccccc23)cc1 | 94.5% (inactive)
COc1ccc(/C=C(\C#N)c2c[nH]c3ccccc23)cc1 | 79.6% (inactive)
OCCN1CCOCCOCCN(CCO)CCN(CCO)CC1 | 90.9% (inactive)
CCN1/C(=C/c2ccc3ccc(C)cc3[n+]2CC)Sc2ccccc21 | 337% [may fluoresce green] (active)
CC1(C)C2CC=C(/C=N/NC(=O)C3CC3)C1C2 (stereo not given) | 91.7% (inactive)
O=C(NNc1cc(Cl)ccc1Cl)c1cccnc1Cl | 107% (inactive)
O=C(N/C(=C\c1ccc(O)cc1)C(=O)N1CCCCC1)c1ccccc1 | 108% (inactive)
CCN1/C(=C\c2ccc3ccccc3[n+]2CC)Sc2cc(C)ccc21 | 1560% [may fluoresce green] (active)
CCN(CC)P(=O)(/C(Cl)=C\Nc1c(C)n(C)n(-c2ccccc2)c1=O)N(CC)CC | 113% (inactive)
Cc1cccc(N(C)C(=O)c2cc(S(=O)(=O)N3CCCCC3)c[nH]2)c1 | 105% (inactive)
O=C(NCc1nnc(SCC(=O)N2CCCc3ccccc32)o1)c1ccccc1F | 91.6% (inactive)
Cc1cc(C(=O)CC#N)c(C)n1-c1c(C)n(C)n(-c2ccccc2)c1=O | 92.1% (inactive)
CCc1ccc(S(=O)(=O)N/N=C\c2ccc([N+](=O)[O-])o2)cc1 | 91.7% (inactive)
CS(=O)(=O)N1CCN=C1SCc1ccc(F)cc1 | 102% (inactive)
COCCNC(=O)CN(Cc1ccco1)C(=O)CCC(=O)Nc1nccs1 | 105% (inactive)
CN(NS(=O)(=O)c1cccs1)c1ncc(C(F)(F)F)cc1Cl | 171% [may fluoresce green] (active)
O=S(=O)(c1ccc(F)cc1)N1CCN=C1SCc1cccc(F)c1 | 104% (inactive)
COC(=O)COc1ccc2c(=O)c(Oc3ccccc3Br)coc2c1 | 100% (inactive)
COc1ccc(/C=N/NC(=O)C(C)N(c2ccc(OC)cc2)S(C)(=O)=O)cc1 (stereo not given) | 109% (inactive)

SMILES | GFP response vs DMSO
CC1Cc2ccccc2N1CC(=O)Nc1ccc2c(c1)OC(F)(F)O2 (stereo not given) | 82.8% (inactive)
CCOC(=O)Cn1c(=O)oc2cc(S(=O)(=O)N(C)Cc3ccco3)ccc21 | 96.1% (inactive)
CCOC(=O)/C=c1\s/c(=C\c2ccc(C#N)cc2)c(=O)n1CC(=O)Nc1cccc(C)c1C | 97.6% (inactive)
CCc1cccc2c3c([nH]c12)C(CC)(CC(=O)O)OCC3 (stereo not given) | 83.9% (inactive)
Cc1cccc(Nc2nc3c(S(=O)(=O)c4ccccc4)nnn3c3ccccc23)c1C | 632% [may fluoresce green] (active)
O=C(c1cc2ccccc2o1)N1CCN(Cc2ccccc2)CC1 | 94.7% (inactive)
O=C(CSc1ccc(C(F)(F)F)cc1[N+](=O)[O-])NCCOc1ccccc1 | 108% (inactive)
CCc1nc2cccnc2n1-c1ccc(C(=O)O)cc1 | 102% (inactive)
Cc1cccc(CN2CCC(n3nccc3NC(=O)c3ccccc3C)CC2)n1 | 107% (inactive)
COc1cccc(-c2nc(CS(=O)(=O)CC(=O)NCCc3ccc(OC)c(OC)c3)c(C)o2)c1 | 102% (inactive)
CC(=O)Nc1ccc(NC(=O)C(C)n2c3ccccc3c3nc(=O)cc(C)n32)cc1 (stereo not given) | 109% (inactive)
NC(=S)Nc1c(Cl)cccc1Cl | 104% (inactive)
COc1ccccc1N1CCN(CC(=O)Nc2ccnn2C2CCCC2)CC1 | 98.2% (inactive)
CC(=O)Nc1ccc(S(=O)(=O)Nc2ccc(-c3ccc4nnc(C)n4n3)cc2)cc1 | 102% (inactive)
O=C(CSc1nnc(Nc2ccccc2F)s1)NC1CCCC1 | 85.1% (inactive)
CCN(CC)S(=O)(=O)c1ccc(OC(C)C)c(N)c1 | 94.4% (inactive)
CC(C)Oc1ccc(CCc2n[nH]c(=S)n2Cc2ccccc2)cc1 | 98.5% (inactive)
CCOc1cc(CN2CCCC(CO)(Cc3ccc(F)cc3F)C2)ccc1OC (stereo not given) | 98% (inactive)
CC(=O)Nc1ccc(Nc2nc3c(S(=O)(=O)c4ccc(C)c(C)c4)nnn3c3ccccc23)cc1 | 106% (inactive)
O=C(N/N=C/c1c[nH]c2ccccc12)c1ccccc1O | 80.8% (inactive)
